Most compounds without a hit are left out; they make up all but 12% or so of the library.
JMJD2A Tudor – JMJD2A Tudor domain (human) inhibition; O75164; AlphaScreen JMJD2A-Tudor / H3K4me3 peptide binding; Potency, µM (series often up to 114 µM), for inactives: at the top dose activity change, negative = inhibition, usual class: inhibitors; 390,000 compounds, 4.4% hits; note: potency is the fitted concentration of half-maximal effect; % is set by controls: 0 for no effect and ±100 for the full control effect; nearly all actives have a fitted effect of over 50% in size
BAZ2B block – inhibitors of human BAZ2B bromodomain. Potency, µM (doses to about 114 µM), for the others: at the top dose activity change, negative = inhibition, most hits filed as inhibitors. AID 504333. 360,000 compounds, 4.4% hits. AlphaScreen BAZ2B-H3K14Ac peptide displacement. Q9UIF8; note: potency is the fitted concentration of half-maximal effect; % is set by controls: 0 for no effect and ±100 for the full control effect; nearly all actives have a fitted effect of over 60% in size
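AlphaScreen displacement of biotin-H3(5-23)K14Ac peptide (50 nM final) from BAZ2B (50 nM final) in PBS pH 7.4, 0.01% Tween-20; complex preformed 30 min RT, then compounds (top 110 uM) 30 min RT, beads 20 min dark.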
PLK1 PBD inh – blocks phosphopeptide binding to human PLK1 polo-box domain; 360,000 compounds, 2.8% hits; AID 720504; Plk1 PBD binding of FITC phosphopeptide, fluorescence polarization; Potency, µM, without a hit: max response, negative = inhibition, most hits filed as inhibitors; note: potency is the fitted concentration of half-maximal effect; series mostly up to about 57 µM; % is set by controls: 0 for no effect and ±100 for the full control effect; nearly all actives have a fitted effect of over 65% in size
HP1b chromo inh – blocks HP1-beta chromodomain binding to methylated histone tails; Potency, µM (titrated, usually from 114 µM), inactives show at the highest dose activity change, negative = inhibition, actives largely listed as inhibitors; 390,000 compounds, 0.56% hits; AlphaScreen HP1-beta / biotin-H3K9me3 peptide binding; note: potency is the fitted concentration of half-maximal effect; nearly all actives have a fitted effect of over 70% in size
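Compound inhibition of the preformed complex between 50 nM HP1-beta and 50 nM biotinylated H3K9me3 peptide was read by AlphaScreen. Buffer was PBS pH 7.4 with 0.01% Tween-20. Incubations ran 30 min at room temperature, with 10 ug/mL donor/acceptor beads.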
G9a inh – blocks human histone lysine methyltransferase G9a | Q96KQ7 | G9a H3K9 monomethylation, AlphaScreen, 2 h | Potency, µM (series often up to 102 µM), for inactives: at the highest dose activity, negative = inhibition, hits mostly inhibitors | 350,000 compounds, 8.8% hits | AID 504332; note: potency is the fitted concentration of half-maximal effect; % is set by controls: 0 for no effect and ±100 for the full control effect; nearly all actives have a fitted effect of over 75% in size
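AlphaScreen detection with an anti-monomethyl H3K9 antibody quantified product after a 2 h room-temperature reaction containing 500 nM biotinylated H3K9 peptide, 20 µM SAM and 20 nM enzyme, which had been preincubated 15 min with compound.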
PI5P4Ka inh – PI5P4K alpha (human) kinase inhibition | 330,000 compounds, 1.2% hits | P48426 | AID 652105 | PI5P4Kalpha enzyme, ADP-Glo luminescence, 60 min; stronger effect = lower value | max response, %; active = max response of -50% or lower; inconclusive = between -30% and -50%; inactive = -30% or higher; note: value at the top dose of about 77 µM; % is set by controls: 0 for no effect and ±100 for the full control effect
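Single end-point luminescence (ADP-Glo) quantified ADP from PI5P4Kalpha turnover; ATP 5 microM final, 1 h at RT, 0.1% CHAPS and 0.28 mM EGTA in HEPES pH 7.4.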
* hit, by the source's call; ? = inconclusive; / = no result shown; [ ] = dose if it differs, or a comment. Unless noted, calls come from the whole dose curve; as a rule, active = well fitted curve in the direction sought with a large enough effect; inconclusive = small, poorly fitted or top-dose-only effect, or another doubt; inactive = no such curve, though single readings can be large; an effect the other way counts as inactive or inconclusive.

SMILES	JMJD2A Tudor	BAZ2B block	PLK1 PBD inh	HP1b chromo inh	G9a inh	PI5P4Ka inh
CCOC(=O)c1cccc(NS(=O)(=O)c2cc(-c3cnc(C4CC4)o3)ccc2C)c1	-26.2%	-26.4%	/	14.9%	-7.3%[12.7 µM]	/
O=C(CCCN1C(=O)/C(=C/c2ccccc2Cl)SC1=S)NCCCN1CCOCC1	?	?	-25.1%	-34.8%	?	5.7
COc1ccccc1CNCC(=O)Nc1ccc(N(C)C)cc1	3.98µM*	50.1µM*	26.7µM*	-17.2%	-10.0%[2.33 µM]	2.1
COc1ccccc1OCCC(=O)OCC(=O)NCc1ccc(F)cc1	-1.9%	/	-3.9%	42.9%	/	-7.8
CC(=O)NCCNc1nc2cc(-c3ccc(C(=O)N4CCN(C)CC4)cc3)sc2c(=O)n1C	/	/	1.3%	/	/	-3.1
CC(C)CCNC(=O)c1ccc2c(c1)NC(=O)C(CS(=O)(=O)Cc1cccc(Br)c1)N2 (configuration not stated)	?	2.0%[57.1 µM]	/	21.7%	12.6µM*	/
COc1cc(/C=C/c2ccc3c([N+](=O)[O-])cccc3n2)ccc1OCC(=O)O	?	?	-8.4%	44.8%	7.2%[12.7 µM]	-13.6
c1ccc(OCCNc2ccn3nc(-c4cccs4)cc3n2)cc1	/	/	6.8%	/	/	7.3
CCOC(=O)c1c(C)[nH]c(CCC(=O)NCc2cc(OC)c(OC)c(OC)c2)c1C	-13.3%	0.0%	/	21.8%[57 µM]	-0.9%[59 µM]	/
c1ccc(CNCCNCc2ccccc2)cc1	/	/	/	/	-34.1%[12.7 µM]	/
Cc1cc(C)cc(N(CC(=O)O)S(=O)(=O)c2c(C)noc2C)c1	-4.2%	-6.4%	-8.5%	4.6%	-36.6%[59 µM]	/
Cc1ccc(CNC(=O)CSc2nc3ccccc3[nH]2)cc1	-11.6%	-20.0%	-13.9%	54.2%	25.1µM*	-6.4
Cn1c(N)c(C(=O)COC(=O)CSc2cccc3cccc(Cl)c23)c(=O)n(C)c1=O	50.1µM*	?	26.7µM*	-10.6%	/	?
Clc1ccccc1Cn1nnc2c(N3CCCC3)ncnc21	-9.1%	-1.1%	-1.6%	25.1%	-4.9%	/
O=C(O)c1ccc(-c2ccc(/C=C3\NC(=O)N(Cc4ccc(Cl)cc4)C3=O)o2)cc1Cl	31.6µM*	22.4µM*	15µM*	31.6µM*	20µM*	-69.3*
COc1ccc(CNC(=O)C[C@H]2C[C@H](C(=O)N3CCCCC3)[C@@]3(C)c4[nH]c5ccc(Cl)cc5c4CCN3C2=O)cc1OC	56.2µM*	/	-2.3%	-7.5%	/	-1.0
O=C(CN1CCCCC1)NN(Cc1ccccc1)c1ccccc1	-2.3%[11.4 µM]	50.1µM*	-6.1%	?	15.8µM*	9.2
O=C(c1cccs1)n1cc(C(=S)N2CCOCC2)c2ccccc21	?	?	-3.5%	2.1%	28.2µM*	-0.6
COc1ccc(-n2nc(C(=O)NCC(=O)NCCCN3CCCCCC3)c3ccccc3c2=O)cc1Cl	-16.9%	-2.1%	-5.6%	26.5%	25.1µM*	6.1
CNC(=O)c1[nH]cnc1C(=O)Nc1ccccc1	-23.2%	?	1.0%	22.1%	5.3%[0.501 µM]	-2.6
COc1ccc([C@H]2CC(=O)C=C(c3ccc(Cl)c(C(F)(F)F)c3)C2)cc1	-3.6%	8.3%	-6.2%	64.5%	5.4%[0.501 µM]	17.3
COc1cc(/C=N/NC(=O)c2cc(O)cc(O)c2)ccc1OC(=O)c1ccccc1	22.4µM*	11.2µM*	?	28.2µM*	8.91µM*	-91.7*
CCCCCn1c(SCC(=O)OC)nc2c1c(=O)[nH]c(=O)n2C	-18.8%	2.0%	-14.7%	24.0%	17.3%	-4.2
Cc1n[nH]c(C)c1S(=O)(=O)N(CC(=O)NCc1ccccc1Cl)c1ccc(C(C)C)cc1	-32.3%	/	/	12.3%	-29.8%[59 µM]	/
O=C(NC1CCCCC1)C(c1ccccc1F)n1c(=O)c(-c2ccco2)nc2ccccc21 (configuration not stated)	/	/	-22.4%	/	/	-68.5*
SMILES	JMJD2A Tudor	BAZ2B block	PLK1 PBD inh	HP1b chromo inh	G9a inh	PI5P4Ka inh
CCc1nc2ccc(C(=O)NCc3cccs3)cn2c1N(CC)Cc1cccc(Br)c1	/	/	5.2%	/	/	-0.7
Cc1ccc(CN(Cc2ccco2)C(=O)c2oc3cc(Br)ccc3c2C)cc1	29.2%	7.5%	/	63.0%	26.6%[59 µM]	/
CC(=O)Oc1ccc(C(=C2CCCCC2)c2ccc(OC(C)=O)cc2)cc1	/	/	/	/	-39.8%[12.7 µM]	/
O=C(OCc1nc2ccccc2[n+]([O-])c1C(=O)c1ccccc1)c1ccco1	-8.7%	-27.0%	-2.9%	-9.0%	?	2.5
CCc1ccc2c(c1)/C(=C/C(=O)c1cccs1)C(=O)N2	12.6µM*	11.2µM*	?	-40.3%	11.2µM*	/
Cc1onc(-c2c(Cl)cccc2Cl)c1C(=O)NC(=S)Nc1sc2c(c1C(N)=O)CCC(C)C2 (configuration not stated)	?	1.2%	?	-5.7%	44.7µM*	-3.8
CCOC(=O)c1c(NC(=O)CSc2nnnn2-c2ccccc2)sc2c1CC(C)(C)NC2(C)C	?	70.8µM*	-11.1%	-5.3%	/	0.5
CCN(CCCNC(=O)c1[nH]c(C)c(C(C)=O)c1C)c1cccc(C)c1	79.4µM*	50.1µM*	-4.9%	?	?	-0.4
CCOc1cc(C2Sc3ccccc3NC3=C2C(=O)c2ccccc23)ccc1O (configuration not stated)	14.1µM*	/	/	?	12.6µM*	/
CCCCC(c1nnnn1CS(=O)(=O)c1ccc(C)cc1)N1CCN(C)CC1 (configuration not stated)	?	-26.2%	21.2µM*	4.5%	0.1%	1.7
COc1ccc(/C=C(\NC(=O)c2ccco2)C(=O)N2CCCCC2)cc1	2.9%	1.5%	-4.8%	15.9%	19.3%	-4.9
CC(Sc1nc(=O)cc(N)n1CCc1ccccc1)C(=O)Nc1ccc(Cl)cc1 (configuration not stated)	-16.2%	-18.5%	/	49.9%	4.0%[59 µM]	/
Cc1nn(-c2ccccc2)c(OC(=O)C(C)C)c1Sc1ccccc1	?	-7.2%	/	12.2%	1.58µM*	/
CCCn1c(=S)[nH]c2ccccc2c1=O	-4.9%	-17.1%	-16.5%	11.0%	-44.0%	3.3
COc1ccc2[nH]c(N=Nc3ccccc3C)c(O)c2c1	44.7µM*	?	-12.8%	-12.4%	12.6µM*	-1.4
Cc1c2cccn2cc[n+]1C	44.7µM*	-2.3%	-9.0%	4.1%	14.1µM*	4.5
O=C(CSc1ncnc2ccccc12)c1cccs1	3.4%	5.4%	-17.8%	3.3%	22.4µM*	2.8
Cc1ccc(C)c(N2CCN(C(=O)c3ccc(N4CCOCC4)c([N+](=O)[O-])c3)CC2)c1	56.2µM*	?	-14.0%	44.7µM*	44.7µM*	1.0
CCCn1nnnc1NC(=O)c1cc(Br)ccc1OC	-11.7%	?	-11.5%	19.6%	25.1µM*	-1.5
O=C(CCCn1c(=S)[nH]c2ccsc2c1=O)NCCc1ccccc1	7.0%	-1.1%	-12.5%	39.8%	10µM*	-7.1
Cc1ccc(NC(=O)/C=C/c2ccc(C)o2)c(C)c1	?	79.4µM*	/	?	11.2µM*	/
O=c1c(F)cn(C2CCCO2)c(=O)n1Cc1ccc(Cl)cc1 (configuration not stated)	-16.8%	0.2%	26.7µM*	9.3%	7.1%	-15.3
